# Reference: ChEMBL document CHEMBL3988442, “University of Dundee, Small-Polar-MMV Screening Library” (2021)
# Screen size: about 66,000 compounds; about 960 (1.5%) showed an effect of 50% or more. Only a selection was taken, and strong results are over-represented in it overall.
# Tested on: Trypanosoma brucei
# Test: Trypanosoma brucei 72 hour study
# Assay type: functional, organism-based
# Parameters: scale not given: in the data most compounds retested in dose-response had high values
compound,measurement,setting,value
c1ccc(C(CC2CN(Cc3c[nH]cn3)CCO2)c2ccccc2)cc1 (stereo unspecified),Percent Effect,"30.3 µM, […]",18.17%
CC(=O)N1C[C@@H](c2ccsc2)[C@@H]2CN(Cc3ccccc3C)CC[C@@H]21,Percent Effect,"30.3 µM, […]",-10.13%
COC(=O)NCc1cc2n(n1)CCCN(C(C)=O)C2,Percent Effect,"30 µM, 30.03 µM",54.27%
CC(=O)N1CCCn2nc(CNC(=O)N3CCCCC3)cc2C1,Percent Effect,"30 µM, 30.03 µM",-45.6%
CC(=O)N1CCCn2nc(CNS(=O)(=O)N3CCCCCC3)cc2C1,Percent Effect,"30 µM, 30.03 µM",-5.109%
O=C(c1cccs1)N1CCC2(C1)c1ccccc1S(=O)(=O)N2CC1CC1 (stereo unspecified),Percent Effect,"30 µM, 30.03 µM",16.77%
CCCC(=O)NC(Cc1ccc(C)cc1)c1ccccn1 (stereo unspecified),Percent Effect,"30 µM, 30.03 µM",-30.99%
Cc1ccc(CC(NC(=O)CN(C)C2CC2)c2ccccn2)cc1 (stereo unspecified),Percent Effect,"30 µM, 30.03 µM",99.62%
CSCC(=O)NC(Cc1ccc(C)cc1)c1ccccn1 (stereo unspecified),Percent Effect,"30 µM, 30.03 µM",-45.46%
O=C(O)C(F)(F)F.c1csc(CN2C[C@H](OCC3CC3)[C@H]3COC[C@H]32)n1,Percent Effect,"30.3 µM, […]",-56.8%
Cc1cc(C)n(C2CN(CC(O)c3cc(F)ccc3F)C2)n1 (stereo unspecified),Percent Effect,"30.3 µM, […]",7.425%
same,Percent Effect,"10 mM, 10 mM as filed; unlikely as a test dose",-39.98%
CCN1C(=O)CCC12CCCN(Cc1ccc(F)cc1)CC2.O=C(O)C(F)(F)F (stereo unspecified),Percent Effect,"30.3 µM, […]",-27.1%
C[C@@H]1CN(C(=O)NC2CC2)C[C@]12CCN(c1ccsc1)C2=O,Percent Effect,"30 µM, 30.03 µM",50.13%
C[C@@H]1CN(C(=O)c2ccsc2)C[C@]12CCN(c1ccsc1)C2=O,Percent Effect,"30 µM, 30.03 µM",49.54%
C[C@H]1CN(C(=O)N(C)C)C[C@@]12CCN(c1ccsc1)C2=O,Percent Effect,"30.3 µM, […]",-235.1%
Cc1ccnn1CCC(=O)N1CCCC1c1cc2cccnc2[nH]1.Cl (stereo unspecified),Percent Effect,"30.3 µM, […]",-12.68%
Cc1cccc(CN2C[C@@H]3COC[C@]3(CNC(=O)c3ccno3)C2)n1.O=C(O)C(F)(F)F.O=C(O)C(F)(F)F,Percent Effect,"30 µM, 30.03 µM",26.49%
Cc1nc(N2CCCC2)ncc1-c1cc(O)nc(N2CCCCC2)n1,Percent Effect,"30.3 µM, […]",-25.67%
Cc1nc(N2CCCC2)ncc1-c1cc(O)nc(N2CCCC2)n1,Percent Effect,"30 µM, 30.03 µM",64.4%
Cc1nc(N2CCCCC2)ncc1-c1cc(O)nc(N2CCCCC2)n1,Percent Effect,"30.3 µM, […]",-25.73%
CCOCC1CN(C(=O)c2cscn2)Cc2cnn(CC3CC3)c21 (stereo unspecified),Percent Effect,"30 µM, 30.03 µM",-19.67%
CCOCC1CN(C(=O)c2cnccn2)Cc2cnn(CC3CC3)c21.O=C(O)C(F)(F)F (stereo unspecified),Percent Effect,"30 µM, 30.03 µM",61.22%
CCOCC1CN(S(=O)(=O)N(C)C)Cc2cnn(C)c21.O=C(O)C(F)(F)F (stereo unspecified),Percent Effect,"30 µM, 30.03 µM",56.34%
CCOCC1CN(S(=O)(=O)N(C)C)Cc2cnn(CC3CC3)c21.O=C(O)C(F)(F)F (stereo unspecified),Percent Effect,"30 µM, 30.03 µM",-18.48%
CCOCC1CN(C(=O)c2cccn2C)Cc2cnn(CC3CC3)c21.O=C(O)C(F)(F)F (stereo unspecified),Percent Effect,"30 µM, 30.03 µM",19.58%
CCOCC1CN(S(=O)(=O)N(C)C)Cc2cnn(CC)c21.O=C(O)C(F)(F)F (stereo unspecified),Percent Effect,"30 µM, 30.03 µM",-21.09%
O=C(CC1CC1)N1CCN(Cc2cccnc2)c2ncccc2C1.O=C(O)C(F)(F)F.O=C(O)C(F)(F)F,Percent Effect,"30.3 µM, […]",-18.28%
C1CCC(CN2Cc3nnn(CC4CC4)c3C(COCC3CC3)C2)C1.O=C(O)C(F)(F)F (stereo unspecified),Percent Effect,"30.3 µM, […]",-7.314%
CCCS(=O)(=O)N1C[C@H]2C[C@H](C(=O)N3CCN(C)CC3)[C@@H](C1)O2.O=C(O)C(F)(F)F,Percent Effect,"30.3 µM, […]",2.556%
Cn1ccc(C(=O)NC2CCC23CCN(Cc2cnn(C)c2)CC3)c1.O=C(O)C(F)(F)F (stereo unspecified),Percent Effect,"30 µM, 30.03 µM",-26.08%
O=C(c1cccnc1)N(Cc1ccncc1)C1CC1,Percent Effect,"30 µM, 30.03 µM",-21.55%
CC(C)CN(C(=O)Nc1cccnc1)C1CC1,Percent Effect,"30 µM, 30.03 µM",-2.145%
O=C(Nc1cccnc1)N(Cc1ccccc1)C1CC1,Percent Effect,"30 µM, 30.03 µM",60.16%
COc1ccc(CNC2CCN(CCc3ccncc3)CC2)cc1O,Percent Effect,"30 µM, 30.03 µM",21.52%
Fc1ccc(CNC2CCN(CCc3ccncc3)CC2)cc1F,Percent Effect,"30 µM, 30.03 µM",6.927%
Cc1ccc(CNC2CCN(CCc3ccncc3)CC2)cc1C,Percent Effect,"30 µM, 30.03 µM",51.93%
O=C(O)C(F)(F)F.O=C1CCCN1Cc1nnc2n1CCCN(Cc1ccco1)C2,Percent Effect,"30.3 µM, […]",-37.98%
CC(C)(C)CC(=O)NCCn1nc(C2CCNC2)c2cccnc21.Cl (stereo unspecified),Percent Effect,"30.3 µM, […]",-18.41%
COCc1noc(Cn2c(=O)[nH]c3ccccc32)n1,Percent Effect,"30 µM, 30.03 µM",-41.22%
CCN1CCOCC12CCN(C(=O)Cc1cccs1)CC2.O=C(O)C(F)(F)F,Percent Effect,"30.3 µM, […]",-18.12%
O=C(Cc1ccccc1)N1CCC2(CC1)COCCN2CC1CC1.O=C(O)C(F)(F)F,Percent Effect,"30 µM, 30.03 µM",11.75%
CCN1CCOCC12CCN(C(=O)Cc1ccccc1)CC2.O=C(O)C(F)(F)F,Percent Effect,"30 µM, 30.03 µM",60.57%
Cc1cc(N2CCc3cncnc3C2)n2nc(C(F)(F)F)nc2n1,Percent Effect,"30 µM, 30.03 µM",-22.1%
CC(C)n1nc(CN2CCCCC2)c2c1CN(C(=O)c1ccno1)C2.O=C(O)C(F)(F)F,Percent Effect,"30.3 µM, […]",-65.47%
O=C(CN1CCCCC1)N1CCC(c2cc(=O)n3c(n2)CCCCC3)C1.O=C(O)CC(O)(CC(=O)O)C(=O)O (stereo unspecified),Percent Effect,"30.3 µM, […]",-11%
